Records with an inconclusive call do not appear. Where a call stands in place of a potency, no number is given. Activity calls are given as the source filed them. Calls come from the whole dose curve; as a rule, active = well fitted cell-killing curve with a large enough effect in the repeat runs; inconclusive = weak or mixed curves; inactive = flat fitted curve, though single readings scatter.
experiment: qHTS assay to identify small molecule antagonists of the TGF-beta/Smad signaling pathway - cell viability counter screen (AID 1346824); settings: SBE-bla HEK293T viability, CellTiter-Glo luminescence; series mostly up to 76.8 µM; note: nearly all actives have a fitted effect of over 50% in size
From the text: U.S. Tox21 Program National Center for Advancing Translational Sciences [NCATS] NIH Chemical Genomics Center [NCGC] U.S. Environmental Protection Agency [EPA] National Institutes of Environmental Health Sciences [NIEHS] National Toxicology Program [NTP] U.S. Food and Drug Administration [FDA] Tox21 Assay Overview: Transforming growth factor beta (TGF-beta) superfamily consists of a large number of structurally related dimeric proteins that act as hormones or local mediators in regulating a wide range of biological functions. This superfamily includes TGF-betas themselves, the bone morphogenetic proteins (BMPs) and the activins. These ligands induce oligomerization of serine/threonine receptor kinases and phosphorylate the cytoplasmic signaling molecules of Smad protein family. CellSensor SBE-bla HEK 293T cell line (Life Technologies, Carlsbad, CA), responsive to TGF-beta was used to screen Tox21 10K compound library for identification of agonists/antagonists of the Smad signaling pathway. This cell line contains a beta-lactamase reporter gene under control of the Smad binding element (SBE) stably integrated into HEK 293T cells. Also cytotoxicity of the compounds was tested in parallel by measuring the cell viability using CellTiter-Glo assay system in the same wells.
Tox21 Assay Protocol Summary: SBE-bla HEK 293T cells were dispensed at 4,000/well in 5 uL of assay medium into black wall/clear-bottom 1536-well plates using a Multidrop Combi (ThermoFisher Scientific, Waltham, MA) dispenser. After the assay plates were incubated at 37 C and 5% CO2 for an overnight, 23 nL of compounds dissolved in DMSO, positive controls or DMSO only was transferred to the assay plate by a Pintool station (Kalypsys, San Diego, CA). Compound transfer was followed by the addition of 1 uL of 0.25 ng/mL TGF-beta1 or assay buffer using two separate tips of Flying Reagent Dispenser (FRD, Aurora Discovery, San Diego, CA). The assay plates were incubated at 37 C and 5% CO2 for 5 hr. One uL of LiveBLAzer B/G FRET substrate (Life Technologies) was added using a Flying Reagent Dispenser (FRD, Aurora Discovery, San Diego, CA) and the plates were incubated at room temperature for 2 hr. Fluorescence intensity (405 nm excitation, 460 nm and 530 nm emissions) was measured using an Envision plate reader (PerkinElmer, Shelton, CT). For cytotoxicity read, 4 uL of CellTiter-Glo reagent (Promega Corporation, Madison, WI) was added to each well of the assay plates using FRD. After 30 min incubation at room temperature, the luminescence intensity was measured using ViewLux plate reader (PerkinElmer).

| SMILES | Potency |
| --- | --- |
| Cc1ccc(Cl)cc1 | inactive |
| N#CCC(=O)O | inactive |
| Brc1ccc(Oc2ccc(Br)cc2)cc1 | inactive |
| CCCCCCCCO | inactive |
| Cc1cccc(C)c1[N+](=O)[O-] | inactive |
| CC(=O)C(C)C | inactive |
| Cc1ccncc1 | inactive |
| Clc1cccc(Cl)c1NC1=NCCN1 | inactive |
| Cc1cc(C)c(O)c(C)c1 | inactive |
| OCC(CO)(CO)CO | inactive |
| COc1ccc([C@@H]2CC(=O)c3c(O)cc(O[C@@H]4O[C@H](CO[C@@H]5O[C@@H](C)[C@H](O)[C@@H](O)[C@H]5O)[C@@H](O)[C@H](O)[C@H]4O)cc3O2)cc1OC | inactive |
| CC(CN1c2ccccc2Sc2ccccc21)N(C)C (stereo not given) | inactive |
| CC/C=C(\C(=O)N[C@@H]1C(=O)N2C(C(=O)OCOC(=O)C(C)(C)C)=C(COC(N)=O)CS[C@H]12)c1csc(N)n1 | inactive |
| Cc1ccccc1C=O | inactive |
| CC(=O)OCCC(C)C | inactive |
| O=C1C(N(CO)C(=O)NCO)N(CO)C(=O)N1CO (stereo not given) | inactive |
| OCc1ccc(Cl)cc1Cl | inactive |
| NC(N)=S | inactive |
| Cc1ccc([N+](=O)[O-])cc1N | inactive |
| O=[N+]([O-])c1cc(C(F)(F)F)ccc1Cl | inactive |

| SMILES | Potency |
| --- | --- |
| O=C(c1ccccc1)c1ccc(O)c(O)c1O | inactive |
| CCCCC(CC)COC(=O)c1ccc(C(=O)OCC(CC)CCCC)cc1 (stereo not given) | inactive |
| Cc1nnc(NS(=O)(=O)c2ccc(N)cc2)s1 | inactive |
| CCc1cccc(CC)c1N | inactive |
| N[C@@H](Cc1cc(I)c(Oc2ccc(O)c(I)c2)c(I)c1)C(=O)O | inactive |
| Cc1ccc(C)c(S(=O)(=O)O)c1 | inactive |
| CN=C(NC#N)NCCSCc1nc[nH]c1C | inactive |
| Cc1cc(C)cc(O)c1 | inactive |
| OC1CCCCC1 | inactive |
| O=C1O[C@H]([C@H](O)CO)C(O)=C1O | inactive |
| O=c1n(CCCN2CCN(c3cccc(Cl)c3)CC2)nc2ccccn12 | inactive |
| CC1=CC(=O)CC(C)(C)C1 | inactive |
| NC(=O)c1ncn([C@@H]2O[C@H](CO)[C@@H](O)[C@H]2O)n1 | inactive |
| CCCCCCCCC(=O)O | inactive |
| Cc1ncc(CO)c(CO)c1O | inactive |
| O=C(Cl)c1ccc(C(=O)Cl)cc1 | inactive |
| CCCCCCCCCCCCCC(=O)O | inactive |
| CC(=O)Nc1ccc(CC(=O)O)cc1 | inactive |
| OCC(O)CS (stereo not given) | inactive |
| CCOC(=O)c1ccc(O)cc1 | inactive |
